Shown is part of a subset that was picked to be rich in hits.
KDM5B inh: Primary screen for KDM5B Histone Demethylases FDH-coupled qHTS; KDM5B demethylase, FDH-coupled NADH fluorescence (FDH is formaldehyde dehydrogenase); Potency, µM (highest dose often 57.7 µM), hits mostly inhibitors; actives 2.6% (n = 220,000); AID 1347165, 2019; active = well fitted inhibition curve with a large enough effect; also: 0% is about no effect; nearly all actives have a fitted effect of over 70% in size
Target sequence (Q9UGL1 whole entry, looked up): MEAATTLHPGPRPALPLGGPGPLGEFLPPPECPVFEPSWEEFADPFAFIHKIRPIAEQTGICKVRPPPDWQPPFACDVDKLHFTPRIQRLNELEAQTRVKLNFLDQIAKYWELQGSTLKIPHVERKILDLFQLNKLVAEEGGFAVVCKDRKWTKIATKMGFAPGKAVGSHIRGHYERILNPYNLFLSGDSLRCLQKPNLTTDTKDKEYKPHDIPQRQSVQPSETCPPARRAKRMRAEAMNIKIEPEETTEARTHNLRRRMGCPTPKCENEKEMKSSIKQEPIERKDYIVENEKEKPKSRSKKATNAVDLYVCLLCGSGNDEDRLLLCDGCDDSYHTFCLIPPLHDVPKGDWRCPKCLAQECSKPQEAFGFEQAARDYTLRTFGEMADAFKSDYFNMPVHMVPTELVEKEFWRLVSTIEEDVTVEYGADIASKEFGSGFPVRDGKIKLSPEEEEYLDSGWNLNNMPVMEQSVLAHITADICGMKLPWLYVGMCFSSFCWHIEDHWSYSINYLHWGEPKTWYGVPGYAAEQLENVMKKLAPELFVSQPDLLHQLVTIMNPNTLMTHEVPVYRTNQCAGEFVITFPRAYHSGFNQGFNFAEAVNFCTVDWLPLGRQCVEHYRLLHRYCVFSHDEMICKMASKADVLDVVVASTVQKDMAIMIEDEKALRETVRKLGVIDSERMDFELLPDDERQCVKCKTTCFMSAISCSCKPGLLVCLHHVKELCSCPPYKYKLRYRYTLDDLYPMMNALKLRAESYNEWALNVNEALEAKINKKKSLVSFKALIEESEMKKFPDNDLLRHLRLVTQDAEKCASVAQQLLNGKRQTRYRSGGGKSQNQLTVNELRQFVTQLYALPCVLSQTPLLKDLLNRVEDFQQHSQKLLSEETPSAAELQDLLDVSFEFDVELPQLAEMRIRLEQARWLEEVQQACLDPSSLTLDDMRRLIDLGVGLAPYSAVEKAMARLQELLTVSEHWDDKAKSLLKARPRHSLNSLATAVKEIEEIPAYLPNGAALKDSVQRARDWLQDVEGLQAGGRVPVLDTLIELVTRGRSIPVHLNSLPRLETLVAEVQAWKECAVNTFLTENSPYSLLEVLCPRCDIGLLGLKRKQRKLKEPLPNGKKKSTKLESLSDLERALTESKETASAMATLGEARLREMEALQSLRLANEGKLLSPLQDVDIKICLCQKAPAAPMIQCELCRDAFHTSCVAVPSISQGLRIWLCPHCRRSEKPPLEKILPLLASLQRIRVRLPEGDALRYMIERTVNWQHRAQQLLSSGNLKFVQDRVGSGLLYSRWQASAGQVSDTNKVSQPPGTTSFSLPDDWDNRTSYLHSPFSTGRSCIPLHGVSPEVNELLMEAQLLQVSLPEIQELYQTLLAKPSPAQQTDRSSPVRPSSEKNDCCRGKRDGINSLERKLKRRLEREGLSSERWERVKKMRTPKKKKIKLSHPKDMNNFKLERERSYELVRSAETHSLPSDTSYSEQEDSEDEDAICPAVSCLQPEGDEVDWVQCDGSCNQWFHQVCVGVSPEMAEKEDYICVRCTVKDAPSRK
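Here, H3K4me3 peptide (12.5 µM in substrate mix) is demethylated by KDM5BΔAP, 200 nM final, after 10 min compound exposure. Formaldehyde product is coupled through FDH (0.25 U/mL in mix) to NADH fluorescence; 30-min ΔRFU feeds dose-response curves.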
The depositor's hits bear a star; i = inactive. Potency is read from the fitted curve at half-maximal effect.

SMILES	KDM5B inh
COc1cc(/C=N/NC(=O)CNc2cccc(C(F)(F)F)c2)ccc1OC(=O)c1ccccc1F	i
Cc1c(CN(C)C(=O)c2cc(-c3ccccc3)nc3ccc(Br)cc23)cnn1C	i
Cc1c(-c2ccccc2F)[nH]c2ccc(CNC(=O)CCn3cnnc3)cc12	31.6µM*
COc1ccc(N2CCCCS2(=O)=O)cc1S(=O)(=O)NCCc1ccccc1F	i
COC(=O)c1cc(NC(=O)c2ccc(OC(F)F)cc2)c(F)cc1F	i
O=C(NCc1ccc(S(=O)(=O)N2CCOCC2)cc1)c1cc(-c2ccncc2)nc2ccccc12	i
COCCOc1ccnc(-c2noc([C@@H]3CCCN3Cc3cccc(OC(F)(F)F)c3)n2)c1	i
CN1CCC2(C1)CN(CC1CCOCC1)c1ccc(C(=O)NCCCO)cc12 (stereo unspecified)	35.5µM*
CC(C)CCNC(=O)CSCc1coc(-c2ccc(Cl)cc2)n1	i
Cc1cn2nc(C(=O)N3CCCC3)cc2c(N2CCSCC2)n1	28.2µM*
C=CCNC(=S)NNC(=O)c1cccc(C)c1	i
C#CCNC(=O)c1onc(-c2ccc(Cl)cc2)c1[C@H](C)O	i
Cc1ccc(C(=O)NCc2ccncc2)c(C)c1	i
O=C(O)COc1cccc2[nH]ccc12	i
Cc1cccc(C)c1-c1cc(C(=O)N2CCOCC2)c2cnn(C)c2n1	i
C/C(=N/Nc1ccc(S(N)(=O)=O)cc1[N+](=O)[O-])c1ccc(Cl)cc1Cl	i
COc1ccc(Cl)cc1C(=O)NCCc1noc(C)n1	i
Cc1ccc(NC(=O)N2CCC(CCNC(=O)c3n[nH]c4ccccc34)CC2)cc1F	i
CCCNC(=O)N1CCN2C(=O)c3cc(-c4cccc(C(F)(F)F)c4)ccc3NC(=O)[C@@H]2C1	31.6µM*
COc1ccc(C(=O)N[C@H]2CC[C@]3(C)CCC([C@H](C)C(=O)N(C)Cc4cccnc4)[C@H](O)[C@H]3[C@@H]2C)cc1 (stereo partly specified)	i
Cc1cc(C[C@@H]2COC[C@@H]2NC(=O)c2csc(Cc3ccccc3)n2)on1	i
CC(C)CCNC(=O)C1(C)CCC(=O)N1Cc1ccccc1Cl (stereo unspecified)	i
Cc1ccc(NC(=O)CCn2cnc3c2c(=O)n(C)c(=O)n3C)c(C)c1	i
COc1ccc(C2=NS(=O)(=O)N(C)C(C(=O)N3CCCC3)=C2)cc1	i
C=CCN(CC=C)Cc1nnc2cc(-c3nc(-c4ccccc4)no3)ccn12	25.1µM*
SMILES	KDM5B inh
CCN1CCN(C(=O)c2ccc3c(c2)n(Cc2cccc(F)c2)c(=O)c2ccnn23)CC1	25.1µM*
CNC(=O)c1cccc(CNC(=O)C(C)(C)NC(=O)OC(C)(C)C)c1	i
CCN1CCN(C(=O)c2ccc(-c3nnc4ccc(NC(=O)C5CC5)cn34)cc2)CC1	28.2µM*
COc1cc(Br)cc2cc(-c3nc(-c4ccc(C(F)(F)F)cc4)no3)c(=O)oc12	i
CNC(=O)c1ccc2cncn2c1	31.6µM*
CSc1ccc(Cl)c(C(=O)NCCC2=CCCCC2)c1	i
CC(C)Cn1c(-c2ccccc2)cnc1SC(C)C(=O)NC(N)=O (stereo unspecified)	i
Cc1cn2c3c(=O)[nH]c(=O)n(C)c3nc2n1CCN1CCN(Cc2ccc(F)cc2)CC1	i
Cn1nc(C2CCCNC2)c2c(C(=O)NC3CC3)cc(C3CC3)nc21 (stereo unspecified)	89.1µM*
COc1ccccc1C(=O)N[C@H]1[C@H](O)[C@H](O)C[C@@H]1c1cccnc1	i
Cc1ccccc1CNC(=O)c1scnc1C	i
COC(=O)C1=C(C)OC(n2cccc2)=C(C#N)C1c1cccc(OC)c1OC (stereo unspecified)	i
COCc1ccc2c(c1)c(OC(C)(C)C(=O)NCc1cnccn1)nn2Cc1cccnc1	i
Cn1c(=O)[nH]c(=O)c2c1nc(N1CCN(CC(N)=O)CC1)n2Cc1ccc(Cl)cc1Cl	i
O=C(Cc1c[nH]c2ncc(-c3cccnc3)cc12)NC1CCC1	i
CN(Cc1ccccc1Cl)C(=O)Cn1c(=O)c2c(ncn2C)n(C)c1=O	i
COCc1ccc2c(c1)c(OC(C)(C)C(=O)Nc1ccccc1)nn2Cc1cccnc1	i
CCCCCCCC(=O)Nc1c(C)cccc1CC	i
O=C(c1ccc(-c2ccccc2)cc1)N(Cc1ccco1)C1CC1	i
COc1ccccc1-c1nocc1CCC(=O)O	i
COc1ccccc1-c1nnc2n1C(C(=O)NCCc1ccc(Cl)cc1)CC2 (stereo unspecified)	i
O=C(Cn1cccc1-c1nc(-c2ccc(F)cc2)no1)NCCc1ccc(Cl)cc1	i
CCN(Cc1nccn1C)C(=O)c1cc(-c2cnc(N)nc2)nc2c(C)cccc12	28.2µM*
O=[S+]([O-])(c1cccnc1)c1nnn2c1nc(N1CCOCC1)c1ccccc12	i
COc1ccc(-c2nc3c(C)cccc3cc2CN2CCC[C@H]2CO)cc1OC	25.1µM*
SMILES	KDM5B inh
O=C(c1cc(-c2cnccc2Cl)c2cccn2n1)N1CCOCC1	i
COc1ccc(Cl)cc1-c1ccc2c(c1)C(=O)N1CCN(C(=O)C3CCCCC3)C[C@@H]1C(=O)N2	10µM*
CCN(Cc1nc(COC)no1)Cc1cn[nH]c1-c1ccc(F)cc1	i
c1ccc(OCc2noc(-c3ccc(NC4CCSC4)nc3)n2)cc1 (stereo unspecified)	28.2µM*
Cc1nnc(NC(=O)c2cc(-c3ccccn3)nc3ccccc23)s1	i
COc1ccc(COCC(O)CN(C)Cc2ccc(OC)c(OC)c2OC)cc1 (stereo unspecified)	i
COC(=O)[C@@H]1CCCN1c1ccc(-c2nc(-c3ccccc3F)no2)cn1	25.1µM*
O=C(C[C@@H]1CCNC[C@@H]1Cc1cc(COc2ccccc2)on1)NCc1ccccc1	i
Cc1ccc(C(=O)NC2CCC(C)CC2)cc1C (stereo unspecified)	i
Cc1oc(-c2ccccc2)nc1C(=O)N(C)Cc1ccc(C(N)=O)cc1	i
Cc1cc(C)c(CNC(=O)c2nc(-c3cccc(F)c3)cc3c2ccn3C(C)C)c(=O)[nH]1	i
Cc1ccc(OCCC2CCN(C(=O)Cc3c[nH]c4ccccc34)C2)cc1 (stereo unspecified)	i
COc1ccc(OCc2nc(C#N)c(N3CCN(C)CC3)o2)cc1	i
COc1cccc2[nH]c(C(=O)N3CCC(c4nnc5ccccn45)CC3)cc12	i
CCCSc1nn(CCN(C)C)c2nc3sc(C)c(CC)c3c(=O)n12	i
O=C1c2cnc(-c3cccc(CO)c3)nc2OCCN1c1ccccc1	i
O=c1ccc2cc(S(=O)(=O)N3CCCCC3)ccc2o1	i
O=C(NCc1cccc(Cl)c1)c1ccc2nc(N3CCCCC3)sc2c1	i
COc1cccc(-n2c(-c3ccco3)nc3c(cnn3-c3ccc(C)c(C)c3)c2=O)c1	i
Cc1ccc(OCc2nc3c4c(ncn3n2)OC2=C(C(=O)CCC2)C4c2ccco2)cc1 (stereo unspecified)	i
COc1cc(NC(=O)CSc2nncn3c2cc2oc(C)cc23)cc(OC)c1	i
CCN(CC)Cc1cnc2c(C(=O)NCCc3cccs3)cnn2c1	i
COc1cccc(C(=O)NC2CCN(c3cnn(CC4CC4)c(=O)c3)CC2)c1OC	i
